An excerpt weighted towards active compounds, which were near 1.8% of everything screened.
APP 5UTR inh = APP translation inhibition; SH-SY5Y APP 5'UTR-luciferase reporter, luminescence; inhibition, % at 2 µM; 0.82% of 190,000 active; AID 1285;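 active = inhibition above a set limit, derived from the sample mean plus 3 SD, cut at about 45% in these data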
Ba/F3 V617F tox = lowers viability of Ba/F3 cells expressing EpoR and JAK2V617F; ATP luminescence; inhibition, % at 5.6 µM; 1.1% of 220,000 active;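 active = inhibition above the campaign mean plus 3 SD over all tested compounds, cut at about 24% in these data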;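 note: cytokine-independent growth of Ba/F3 cells driven by EpoR plus mutant JAK2; 0% = DMSO-treated cells and 100% = JAK inhibitor I control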
IEC-6 tox = counter-screen for KLF5 inhibitors: cytotoxicity in IEC-6 cells; IEC-6 cytotoxicity, luminescence viability; inhibition, % at 5 µM; 0.78% of 290,000 active; AID 1825; in the data active = inhibition above about 22%;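 note: 0% = plate median of test compound wells and 100% = cytotoxic reference compound wells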
KLF5 inhibitor = inhibitors of KLF5 expression | 0.23% of 290,000 active | AID 1700 | DLD-1 KLF5 promoter-luciferase reporter, luminescence | inhibition, % at 5 µM;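 active = inhibition above a per-plate limit of that plate's mean compound inhibition plus 3 SD, cut at about 60% in these data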;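 note: 0% = DMSO wells and 100% = LY294002 at 200 µM; higher means less KLF5 promoter-driven luciferase light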
BaF3 tox = reduces parental Ba/F3 cell viability, JAK2V617F counter-screen | CellTiter-Glo ATP luminescence | inhibition, % at 5.6 µM | 1.1% of 220,000 active | AID 1486;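 active = inhibition above a per-campaign cutoff, the mean inhibition of all tested compounds plus 3 SD, cut at about 27% in these data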;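 note: 0% = DMSO wells and 100% = JAK Inhibitor I control wells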
Starred values were filed as active, the others as inactive.

Screening O=C(CCc1ccccc1)Nc1ccncc1 returned APP 5UTR inh -20.2, Ba/F3 V617F tox -2.9, IEC-6 tox -2.1, KLF5 inhibitor -15.4 and BaF3 tox -3.6.
Screening Cc1ccc(-c2cc(C(=O)N/N=C/c3c(C)nn(-c4ccccc4)c3C)[nH]n2)cc1 returned APP 5UTR inh 94.9*, Ba/F3 V617F tox 1.3, IEC-6 tox 3.5, KLF5 inhibitor -6.9 and BaF3 tox 2.3.
`COc1ccc(NC(=S)NN(C)C(=S)Nc2ccc(OC)cc2)cc1` gave APP 5UTR inh 92.8*, Ba/F3 V617F tox 1.4, IEC-6 tox 14.0, KLF5 inhibitor -3.7 and BaF3 tox 4.5.
`Cc1ccc(-c2cc[n+](Cc3ccccc3)cc2)cc1` gave APP 5UTR inh -3.8, Ba/F3 V617F tox 85.2*, IEC-6 tox 4.2, KLF5 inhibitor -18.4 and BaF3 tox 73.3*.
Screening Cc1ccc(C(=O)Nc2ncc(Cc3ccc(F)cc3)s2)o1 returned APP 5UTR inh -133.7, Ba/F3 V617F tox 79.7*, IEC-6 tox 45.4*, KLF5 inhibitor -107.3 and BaF3 tox 71.3*.
`C[n+]1ccc(/C=C/c2ccccc2O)c2ccccc21` gave APP 5UTR inh 12.1, Ba/F3 V617F tox 58.0*, IEC-6 tox -1.9, KLF5 inhibitor 6.0 and BaF3 tox 71.2*.
`CC1=Nc2cc(C(=O)NCCCOC(C)C)ccc2Sc2ccccc21` gave APP 5UTR inh 0.8, Ba/F3 V617F tox 1.0, IEC-6 tox 8.4, KLF5 inhibitor -30.1 and BaF3 tox 4.4.
Screening O=[N+]([O-])c1cccc(N/N=C/c2cc([N+](=O)[O-])ccc2O)c1 returned APP 5UTR inh -7.5, Ba/F3 V617F tox 1.4, IEC-6 tox 2.2, KLF5 inhibitor -25.9 and BaF3 tox 2.6.
COc1cc2nc(=S)n3[nH]c(COc4ccccc4C)nc3c2cc1OC was read as APP 5UTR inh -1.8, Ba/F3 V617F tox 1.4, IEC-6 tox -1.1, KLF5 inhibitor -0.5 and BaF3 tox 4.8.
For S=C(Nc1ccc(Cl)cc1)N1CCN(C2CCCCC2)CC1 the results were APP 5UTR inh -10.4, Ba/F3 V617F tox 22.7, IEC-6 tox -3.5, KLF5 inhibitor -2.8 and BaF3 tox 36.3*.
Screening COc1ccc(-c2csc(NC(=S)NC(=O)/C=C/c3ccco3)n2)cc1Br returned Ba/F3 V617F tox -1.4, IEC-6 tox -4.0, KLF5 inhibitor -5.5 and BaF3 tox 2.9.
Screening Cc1ccc(N2CC(C(=O)Nc3cccnc3)CC2=O)cc1Cl (stereo unspecified) returned IEC-6 tox 3.4 and KLF5 inhibitor -3.7.
`CC1CCN(c2ccc(NC(=O)c3ccccc3[N+](=O)[O-])cc2)CC1` gave APP 5UTR inh -28.3, Ba/F3 V617F tox 0.9, IEC-6 tox 2.9, KLF5 inhibitor -26.8 and BaF3 tox 7.7.
For CCOc1ccc(CCNC(=O)C2CCN(S(=O)(=O)N3CCOCC3)CC2)cc1OCC the results were APP 5UTR inh 6.2, Ba/F3 V617F tox -0.8, IEC-6 tox -3.7, KLF5 inhibitor 0.8 and BaF3 tox 4.0.
Screening COc1ccccc1-[n+]1c(C)cc(/C=C2\Sc3ccccc3N2C)cc1C returned Ba/F3 V617F tox 98.8*, IEC-6 tox 1.3, KLF5 inhibitor 7.9 and BaF3 tox 96.2*.
CC(=O)Nc1ccc(S(=O)(=O)N2CCC(C(N)=O)(N3CCCCC3)CC2)cc1 was read as IEC-6 tox -6.7 and KLF5 inhibitor 16.9.
Screening Cc1cc(NC(=O)COC(=O)COc2cccc3c2OC(C)(C)C3)no1 returned APP 5UTR inh 10.6, Ba/F3 V617F tox 0.0, IEC-6 tox -0.6, KLF5 inhibitor -16.0 and BaF3 tox 5.1.
For CCOC(=O)C[N+](C)(C)CCOC1CC2CCC1(C)C2(C)C (stereo unspecified) the results were APP 5UTR inh -31.7, Ba/F3 V617F tox 14.8, IEC-6 tox 0.2, KLF5 inhibitor 17.9 and BaF3 tox 30.2*.
COc1ccc(C2NC(=S)NC(O)(C(F)(F)F)C2C(=O)c2cccs2)cc1 (stereo unspecified) was read as APP 5UTR inh -5.8, Ba/F3 V617F tox -0.8, IEC-6 tox -5.9, KLF5 inhibitor -6.8 and BaF3 tox 3.7.
Screening Oc1ccccc1N=Nc1nc(-c2ccccc2)c(-c2ccccc2)[nH]1 returned APP 5UTR inh 88.0*, Ba/F3 V617F tox 97.8*, IEC-6 tox 0.2, KLF5 inhibitor 49.9 and BaF3 tox 97.1*.
Cc1sc(NC(=O)CN(Cc2ccc(F)cc2)C(=O)C(C)(C)C)c(C(N)=O)c1C was read as APP 5UTR inh -18.3, Ba/F3 V617F tox 1.1, IEC-6 tox 1.5, KLF5 inhibitor 2.4 and BaF3 tox 4.1.
For COc1cc(OC)cc(C(=O)N/N=C/c2ccc(OC)c(COc3ccc4ccccc4c3)c2)c1 the results were APP 5UTR inh 55.8*, Ba/F3 V617F tox 2.1, IEC-6 tox 5.4, KLF5 inhibitor 3.7 and BaF3 tox 4.9.
`O=C(Nc1cnccn1)C1c2ccccc2Oc2ccccc21` gave APP 5UTR inh 10.7, Ba/F3 V617F tox -2.7, IEC-6 tox 0.4, KLF5 inhibitor -8.7 and BaF3 tox 3.4.
Screening CCc1nnc(NC(=O)c2csc3c2CCC(C)C3)s1 (stereo unspecified) returned APP 5UTR inh -145.2, Ba/F3 V617F tox -1.9, IEC-6 tox -0.1, KLF5 inhibitor -0.8 and BaF3 tox 2.4.
`Brc1ccc(C=Nc2ccc(Nc3ccccc3)cc2)s1` gave APP 5UTR inh 45.2*, Ba/F3 V617F tox 2.2, IEC-6 tox 7.3, KLF5 inhibitor 3.6 and BaF3 tox 8.2.
Cc1ccc(N(C(=O)c2snc(C(N)=O)c2N)C(C(=O)NC2CCCC2)c2ccncc2)cc1 (stereo unspecified) was read as IEC-6 tox -1.5 and KLF5 inhibitor -0.9.
For CC(NS(=O)(=O)c1ccc(OCC(=O)NCc2ccncc2)cc1)c1ccccc1 (stereo unspecified) the results were IEC-6 tox -3.5 and KLF5 inhibitor 2.7.
`Cc1cc2nc3ccc(=[N+](C)C)cc-3sc2cc1N` gave Ba/F3 V617F tox 68.3*, IEC-6 tox 16.1, KLF5 inhibitor 25.3 and BaF3 tox 84.8*.
`CC(=O)c1sc(Nc2nc(C)cc(C)n2)nc1C` gave APP 5UTR inh 82.7*, Ba/F3 V617F tox -2.2, IEC-6 tox 4.2, KLF5 inhibitor -13.3 and BaF3 tox 2.2.
CC(C)(C)C(=O)CN1C(=O)NC(C)(Cc2ccc3c(c2)OCO3)C1=O (stereo unspecified) was read as IEC-6 tox -0.7 and KLF5 inhibitor -10.8.
C/C(=N/NC(=O)COc1cc(C)ccc1C(C)C)C(=O)O was read as APP 5UTR inh 82.1*, Ba/F3 V617F tox 1.3, IEC-6 tox -5.8, KLF5 inhibitor 11.7 and BaF3 tox 3.3.
For O=S(=O)(NCc1ccncc1)c1ccc(S(=O)(=O)NCC2CCCO2)cc1 (stereo unspecified) the results were APP 5UTR inh 4.0, Ba/F3 V617F tox 25.2*, IEC-6 tox 1.3, KLF5 inhibitor 18.1 and BaF3 tox 28.2*.
For O=Cc1ccccc1-c1cn(CCCOCc2ccccc2)nn1 the results were IEC-6 tox -5.1 and KLF5 inhibitor 3.6.
For C/C(=N\NC(=O)CSCc1ccccc1Cl)c1cc(O)ccc1O the results were APP 5UTR inh 54.1*, Ba/F3 V617F tox 16.1, IEC-6 tox -1.7, KLF5 inhibitor -3.2 and BaF3 tox -3.2.
`O=C(CNS(=O)(=O)c1ccccc1)Nc1cccc([N+](=O)[O-])c1` gave APP 5UTR inh -20.5, Ba/F3 V617F tox -0.7, IEC-6 tox -4.8, KLF5 inhibitor -20.0 and BaF3 tox 5.2.

Screening data as filed in PubChem BioAssay.
